Experimental data taken from ChEMBL document CHEMBL4513216, “Probing the Open Global Health Chemical Diversity Library for Multistage-Active Starting Points for Next-Generation Antimalarials” (ACS Infect Dis, 2020).
Screen size: about 69,000 compounds; about 8,600 (12%) showed an effect of 50% or more. This excerpt belongs to a sample that is enriched for strong results.

tested on: Plasmodium berghei; experiment: Screen against P. berghei liver stage (PbLuc), transformed with Luciferase, at 10uM; format: functional, HepG2; details: tested at 10 uM

First: COC[C@@]12CC[C@@H](N3CCOCC3)C[C@H]1CCN(c1ccc(Cl)cn1)C2
Second: COC[C@@]12CC[C@@H](N3CCOCC3)C[C@H]1CCN(c1ncccc1Cl)C2
The INHIBITION of the first is higher: 16.7% for the first, 13.5% for the second.

First: COC[C@@]12CC[C@@H](N3CCOCC3)C[C@H]1CCN(c1cnccn1)C2
Second: COC[C@@]12CC[C@@H](N3CCOCC3)C[C@H]1CCN(c1cc(C)ccn1)C2
The INHIBITION of the first is lower: -15.1% for the first, 70.3% for the second.

Compared with COC[C@@]12CC[C@@H](N3CCOCC3)C[C@H]1CCN(c1ncccn1)C2, COC[C@@]12CC[C@@H](N3CCOCC3)C[C@H]1CCN(c1ncccc1C)C2 is lower in INHIBITION: 53.5% for the first, 45.8% for the second.

First: O=C(Cn1cnc2sccc2c1=O)NCCc1nnc2ccccn12
Second: O=C(CCN1CCCC1=O)Nc1cnn(-c2ccccc2Cl)c1
The INHIBITION of the first is higher: 46.4% for the first, -46.4% for the second.

First: COCC(=O)N1CCc2ccc(=O)n(CC3CC3)c2CC1
Second: COCCn1c2c(ccc1=O)CCN(Cc1ccoc1)CC2
The INHIBITION of the first is lower: -13.2% for the first, 25.1% for the second.

First: c1csc(CNCC2COCc3c(-c4ccoc4)nnn3C2)n1 (stereo not drawn)
Second: O=C(NCc1ccco1)[C@H]1CC[C@@H]2[C@@H](CCN2Cc2nccs2)O1
The INHIBITION of the first is higher: 13.1% for the first, -30.1% for the second.

Compared with CCCC(=O)Nc1cccc(C(=O)N(C)CCCC2CCCO2)c1 (stereo not drawn), Cc1nc(CN(C)C(=O)c2cccc(CC3CCNCC3)c2)no1 is higher in INHIBITION: 33.7% for the first, 34% for the second.

First: CCN1CCC2(C=C(C(=O)NC3CC3)c3ccccc32)CC1
Second: O=C(c1ccno1)N1CCC2(CC1)C(=O)N(CC1CC1)c1ccccc12
The INHIBITION of the first is lower: 12.4% for the first, 25.7% for the second.

First: CN(Cc1nc(C2CC2)no1)C(=O)c1cccc(CC2CCNCC2)c1
Second: CN(Cc1ccno1)C(=O)c1cccc(CC2CCNCC2)c1
The INHIBITION of the first is lower: 59.7% for the first, 70.4% for the second.

Going from CN(Cc1nc(C2CC2)no1)C(=O)C1COc2ccccc2C1 (stereo not drawn) to CNc1ncc(CN(C)C(=O)c2cccc(CC3CCNCC3)c2)cn1, the INHIBITION rises from -9.08% to 19.1%.

Going from CCOCCn1c(=O)[nH]c2cc(C(=O)N(C)Cc3ccno3)ccc21 to CCn1cc(CNCc2ccc(C(=O)OC)cc2)c(C)n1, the INHIBITION rises from 8.35% to 39.7%.

Compared with CCN(Cc1cnn(C)c1)C[C@H]1CC[C@@H](Cc2cccc(CN)c2)O1, CN(Cc1cnn(C)c1)c1nccc(-c2cc(C(=O)O)ccn2)n1 is higher in INHIBITION: 15.1% for the first, 33% for the second.

Going from Cc1cnn(CC2CCCN2CCCS(C)(=O)=O)c1 (stereo not drawn) to CCCN1CCCC1Cn1nc(C)cc1C (stereo not drawn), the INHIBITION rises from 13.3% to 34.35%.

First: CCN(c1cc(C)cc(C)c1)S(=O)(=O)c1cc(C(=O)O)cs1
Second: CCC(NC(=O)c1c(C(=O)O)cnn1C)c1ccc(C)cc1C (stereo not drawn)
The INHIBITION of the first is higher: 42.9% for the first, 15.9% for the second.

First: Cc1ccc(NC(=O)c2n[nH]c(-n3cnnc3)n2)cc1
Second: N#Cc1cc(C#N)c(SCC(=O)Nc2ccc(F)cc2)nc1N
The INHIBITION of the first is lower: -5.59% for the first, 35.1% for the second.

First: Cc1noc(C)c1CCC(=O)N1CCCN(CC(N)=O)CC1
Second: Cc1noc(C)c1CCC(=O)N1CCCN(Cc2cccs2)CC1
The INHIBITION of the first is lower: 37.95% for the first, 52% for the second.

First: CCc1nc(CN2CCN(C(=O)Cc3c(C)noc3C)CC2)cs1
Second: Cc1noc(C)c1CC(=O)N1CCN(Cc2cscn2)CC1
The INHIBITION of the first is higher: 50.4% for the first, 27.94% for the second.

Compared with CCc1nc(CN2CCN(C(=O)N3CCCCC3)CC2)cs1, CCc1nc(CN2CCCN(C(=O)c3c(C)noc3C)CC2)cs1 is higher in INHIBITION: -2.53% for the first, 28.7% for the second.

Going from Cc1noc(C)c1CCC(=O)N1CCN(Cc2cscn2)CC1 to Cc1noc(C)c1CCC(=O)N1CCCN(Cc2cscn2)CC1, the INHIBITION falls from 1.7% to -5.51%.

First: Cc1noc(C)c1CC(=O)N1CCCN(Cc2cscn2)CC1
Second: Cc1cc(C)nc(C2CCN(C(=O)CO)CC2)n1
The INHIBITION of the first is higher: 57.4% for the first, 26.65% for the second.

Going from O=C(C1CCOC1)N1CCN(CCn2cccn2)c2ncccc2C1 (stereo not drawn) to O=C([C@H]1CCCO1)N1CCN(Cc2cccnc2)c2ncccc2C1, the INHIBITION rises from 11.3% to 15.4%.

First: CN(C)C(=O)CN1CCC2(CCN(S(=O)(=O)C3CC3)CC2)C1=O
Second: Cc1cc(C)c(CNC(=O)N2CCN(c3ccncc3)CC2)c(=O)[nH]1
The INHIBITION of the first is higher: 32.1% for the first, -21.45% for the second.

First: Cc1cc(O)nc(C2CCCN(CCO)C2)n1 (stereo not drawn)
Second: O=C(O)c1ccccc1CN1CCOC(CCc2ccncn2)C1 (stereo not drawn)
The INHIBITION of the first is lower: -0.232% for the first, 20.8% for the second.

Going from CCCC(=O)N1CCc2c(CNS(C)(=O)=O)cncc2C1 to Cn1cnc(S(=O)(=O)N2CCCCc3ccccc32)c1, the INHIBITION falls from 13.5% to -0.613%.

First: O=C(c1cnc2ccc(F)cc2c1NCc1ccco1)N1CCCC1
Second: Cc1nn(C)cc1-c1ccnc(N(C)Cc2ccc(F)cc2)n1
The INHIBITION of the first is higher: 37.2% for the first, 30.1% for the second.

Compared with CC(=O)N1CCSCC1c1ccc(C)o1 (stereo not drawn), CN(C)[C@@H]1CCN(C(=O)c2ccsc2)[C@H]1Cc1cccnc1 is higher in INHIBITION: -13.8% for the first, 38.1% for the second.

Going from COC(=O)c1ccc(CNCc2cn(C)nc2C)cc1 to COc1ccc(CNCc2cn(C)nc2C)cc1, the INHIBITION falls from 70.8% to 24.8%.

First: COC(=O)c1ccc(CCn2cnc(C#N)n2)cc1
Second: COC(=O)c1ccc(Cn2cnc(C#N)n2)cc1
The INHIBITION of the first is higher: 13.8% for the first, 6.23% for the second.

First: COC(=O)c1ccc(CNCc2ccn(C)n2)cc1
Second: COc1ccc(CN(C)c2nccc(-c3cn(C)nc3C)n2)cc1
The INHIBITION of the first is higher: 56% for the first, -7.76% for the second.

First: Cc1nn(C)cc1-c1ccnc(N(C)Cc2cccs2)n1
Second: Cc1nn(C)cc1-c1ccnc(N(C)Cc2ccoc2)n1
The INHIBITION of the first is lower: 35.5% for the first, 51.8% for the second.

Going from COc1ccccc1CN(C)c1nccc(-c2cn(C)nc2C)n1 to Cc1ccc(CN(C)c2nccc(-c3cn(C)nc3C)n2)o1, the INHIBITION falls from 82.3% to 50.7%.

Going from CN(Cc1ccoc1)c1ccc(-c2nccn2C)nn1 to Cc1nn(C)cc1-c1ccnc(N(C)Cc2cnn(C)c2)n1, the INHIBITION rises from -120% to 74.5%.

First: Cc1nn(C)cc1CN(C)c1nccc(-c2cn(C)nc2C)n1
Second: Cc1nn(C)cc1-c1ccnc(N(C)Cc2ccon2)n1
The INHIBITION of the first is lower: 28% for the first, 49.6% for the second.

Compared with CC(CNC(=O)OC(C)(C)C)N(C)C(=O)COc1ccccc1C#N (stereo not drawn), Cc1ncsc1C(=O)N(C)Cc1ccsc1 is lower in INHIBITION: 15.9% for the first, -23.955% for the second.
